An excerpt weighted towards active compounds, which were near 1.4% of everything screened.
NPR2 activator – GC-B (human) receptor activation | hit rate 0.11% among 370,000 | AID 1920062 | HEK293-GC-B cells, CNP EC30, cGMP TR-FRET; 0% at EC30 CNP, 100% saturating CNP | P20594 | activation, % at 10 µM;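 active = activation at 10 µM reaching about 35% in either raw or pattern-adjusted values, limit read from the data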
GC-A act – GC-A (human) enzyme activation. HEK293 GC-A cells, cGMP TR-FRET, EC30 ANP; 0% at EC30 ANP, 100% saturating ANP. AID 1671463. P16066. activation, % at 10 µM. hit rate 0.14% among 370,000; in the data active = activation above about 40%
FAS TE block – FAS thioesterase (human) inhibition | P49327 | inhibition, % at 15 µM | hit rate 0.67% among 360,000 | AID 602261 | recombinant FAS-TE, OMFH fluorogenic substrate, fluorescence endpoint;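 active = compounds whose normalised, plate-corrected inhibition of enzyme fluorescence in the single-dose primary screen is 50% or more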;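 also: 0% = DMSO with enzyme and 100% = substrate without enzyme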
A3G deaminase – blocks human APOBEC3G single-stranded DNA deamination. recombinant A3G, ssDNA deamination FAM/TAMRA fluorescence. inhibition, % at 20 µM. hit rate 0.28% among 330,000. AID 493012;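 active = inhibition of at least 40% at 20 µM, with no more than 30% in the related APOBEC3A deaminase screen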;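 also: plate controls were DMSO wells with A3G for no effect and wells lacking A3G enzyme for full effect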
APOBEC3A inh – blocks human APOBEC3A ssDNA deamination | P31941 | hit rate 0.41% among 330,000 | recombinant A3A, FAM/TAMRA ssDNA deamination fluorescence | inhibition, % at 20 µM;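 active = at least 40% inhibition at 20 µM here, with at most 30% in a related deaminase screen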;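 also: plate controls were A3A with DMSO for no effect and wells lacking A3A enzyme for full effect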
FAS-TE inh conf – FAS thioesterase (human) inhibition, confirmation; shares compounds with FAS TE block; recombinant FAS-TE, OMFH fluorogenic substrate, fluorescence; inhibition, % at 15 µM; hit rate 45% among 2,300;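 active = compounds inhibiting the enzyme by at least 50% at 15 µM in any one of the replicates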;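 also: 0% = enzyme with DMSO only and 100% = wells lacking enzyme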
Numbers without * were called inactive; . = no result given.

SMILES	NPR2 activator	GC-A act	FAS TE block	A3G deaminase	APOBEC3A inh	FAS-TE inh conf
Cc1ccc(S(=O)(=O)N(C(=O)c2ccco2)c2cc3sc(=O)oc3c3ccccc23)cc1	0	-6	53*	8	3	32
COC(=O)C1=C(C)N(C)C(=NCc2ccc3c(c2)OCO3)NC1c1ccc(F)cc1 (stereo not drawn)	3	-3	.	.	.	.
CCCCNC(=O)CCC(=O)Nc1ccc2nc(N3CCC(C)CC3)cc(C)c2c1	1	5	60*	6	4	45
O=C(/C=C/c1cc([N+](=O)[O-])ccc1OC(F)F)NCc1ccc(F)cc1	4	0	72*	-5	2	86*
Cc1cc(C)c(Nc2cc(S(=O)(=O)O)c(N)c3c2C(=O)c2ccccc2C3=O)c(C)c1	-35	-29	75*	.	.	46
CC(C)(C)c1ccc(-c2cn(C[C@H](Cc3ccccc3)n3c(=O)c4ccccc4n3Cc3ccno3)nn2)cc1	-6	0	.	.	.	.
COc1ccc(N=C2C(=Nc3ccc(OC)cc3)N(c3ccc(N(C)C)cc3)C(=S)N2c2ccc(OC)cc2)cc1	-2	0	80*	8	-1	25
O=C(NN=Cc1ccccc1O)c1cccc([N+](=O)[O-])c1	-1	0	61*	.	.	4
O=[N+]([O-])c1ccc(Cl)c(S(=O)(=O)Nc2ccc(-c3ccc(N4CCCC4)nn3)cc2)c1	4	-2	67*	-10	4	27*
Cc1ccc(-c2cc(C(F)F)n3ncc(C(=O)N4CCc5ccccc5C4)c3n2)cc1	9	6	53*	-4	-2	2
CCCC[C@H](CCCc1ccc(F)cc1)CCC(=O)N(c1ccccc1)c1ccccc1	4	1	.	.	.	.
O=C(OCc1ccccc1)[C@H](Cc1ccccc1)NC(=O)[C@@H]1CC=C[C@@H]2CCN(Cc3ccccc3)C(=O)[C@@H]21	-5	-7	.	.	.	.
COc1ccc(F)cc1-c1cc(C(=O)NCc2ccc(C(F)(F)F)cc2)[nH]n1	2	8	53*	.	.	13
CCn1cc([N+](=O)[O-])c(C(=O)N2N=C(c3ccc(Cl)c(Cl)c3)CC2c2ccccc2O)n1 (stereo not drawn)	-4	-12	30	-7	0	.
CCOC(=O)Nc1ccc2c(c1)[C@@]1(CC(=O)N(CC(C)C)C1c1ccccc1)C(=O)N2C (stereo partly drawn)	-1	0	.	.	.	.
COc1ccc(S[C@]2(C(=O)N3CCOCC3)CC(=O)N[C@@H]2c2ccc(OC)cc2)cc1	-3	-3	.	.	.	.
O=C(NCCCc1ccccc1)c1cc([N+](=O)[O-])ccc1Cl	1	0	84*	-2	1	90*
COc1ccc(C(=O)c2cc([N+](=O)[O-])ccc2N2CCOCC2)cc1	-3	-7	23	.	.	.
Cc1occc1-c1nnc(SCC(=O)Nc2ccccn2)n1-c1ccccc1	-6	-7	.	.	.	.
O=C(CCc1ccccc1)N[C@H]1[C@H](OC(=O)c2ccco2)CCC[C@]12C(=O)N(Cc1ccccc1)c1ccccc12	-4	-5	.	.	.	.
CCS(=O)(=O)c1ccc2oc(Nc3ccc(OC)cc3)nc2c1	2	1	2	1	3	.
CCOC1=C2[C@H](c3ccccc3)N(S(=O)(=O)c3ccc(C)cc3)C(C(C)(C)C)[C@H]2n2c(=O)n(-c3ccccc3)c(=O)n2C1 (stereo partly drawn)	-3	1	89*	.	.	28
CC(C)(C)c1ccc(C(=O)NCCC(=O)Nc2cc(Cl)ccc2N2CCOCC2)cc1	-15	-15	67*	4	12	67*
C#CCNC(=O)C[C@@H]1C[C@]2(C(=O)OCC)CCC3=C2N(CCC3)C1=O	1	-1	.	.	.	.
Cc1ccc([N+](=O)[O-])cc1NC(=O)CN(C(=O)c1ccccc1Cl)C1CCCCC1	3	-4	74*	-3	-3	15
CCCc1nc2c(C)cc(Br)cn2c1Cc1ccccc1OC	1	-9	.	.	.	.

Screening results deposited in PubChem by Sanford-Burnham Center for Chemical Genomics.
